Sampled rows, rich in hits. Any-hit rate of the full collection: about 1.6%.
Vif inh – inhibitors of HIV Vif; 340,000 tested, 0.35% active; HEK293T cells, Vif self-association by quenched fluorescence, imaging, 24 h; inhibition, % at 7.49 µM; in the data active = inhibition above about 50%, passing the limit was not always enough; inconclusive = no clear call, values can overlap the other calls; inactive = below about 31%
Glyco luc inh – blocks N-linked glycosylation in D54 reporter cells; reporter increase, % at 12.5 µM; D54 ERlucT glycosylation luciferase reporter, 24 h; percent of 100 nM tunicamycin response; AID 588692; 360,000 tested, 0.23% active;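 active = mean luciferase reporter signal, scaled so untreated is 0 and the glycosylation-blocking control 100, at or above a set limit in every replicate; inconclusive = mean reaches the limit but not every replicate does; inactive = mean below the limit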;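 also: luciferase carries N-glycosylation sites so blocking glycosylation raises the light; 0% = median of neutral control wells and 100% = median of 100 nM tunicamycin wells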
RAD54 inh – RAD54 (human) branch migration inhibition; Q92698; RAD54 Holliday junction branch migration, FAM/BHQ fluorescence; inhibition, % at 10.4 µM; 360,000 tested, 0.14% active; AID 602329;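 active = mean normalized replicate activity at least 40 and at least half of replicates scoring 40 or more; inconclusive = only one of the two criteria met; inactive = mean below 40 and under half of replicates reaching 40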;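 also: 0% = median of neutral control wells and 100% = median of positive control wells; inhibitors cause a drop in the FAM fluorescence signal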
Target sequence (Q92698 whole entry, looked up): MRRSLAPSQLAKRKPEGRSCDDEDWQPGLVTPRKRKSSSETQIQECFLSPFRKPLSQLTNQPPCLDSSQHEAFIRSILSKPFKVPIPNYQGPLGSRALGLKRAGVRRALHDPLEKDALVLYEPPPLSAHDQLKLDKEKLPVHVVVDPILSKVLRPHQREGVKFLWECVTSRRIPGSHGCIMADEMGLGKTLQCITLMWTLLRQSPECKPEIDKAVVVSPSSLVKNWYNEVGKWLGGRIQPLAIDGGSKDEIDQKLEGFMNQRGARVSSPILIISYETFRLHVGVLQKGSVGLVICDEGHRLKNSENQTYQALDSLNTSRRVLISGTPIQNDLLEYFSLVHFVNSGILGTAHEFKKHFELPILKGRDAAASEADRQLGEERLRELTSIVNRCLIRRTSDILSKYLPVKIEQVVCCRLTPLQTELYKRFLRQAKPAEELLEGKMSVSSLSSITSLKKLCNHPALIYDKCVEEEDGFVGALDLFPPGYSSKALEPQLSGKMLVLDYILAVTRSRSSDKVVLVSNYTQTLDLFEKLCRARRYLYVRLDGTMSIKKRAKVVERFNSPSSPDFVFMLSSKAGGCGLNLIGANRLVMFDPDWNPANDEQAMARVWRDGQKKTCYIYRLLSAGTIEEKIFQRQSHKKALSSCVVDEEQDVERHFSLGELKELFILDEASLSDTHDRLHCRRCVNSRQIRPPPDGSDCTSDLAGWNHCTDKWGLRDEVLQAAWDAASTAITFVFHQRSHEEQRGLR
ABCB6 inh MLPCN – blocks the human ABCB6 transporter; AID 602162; K562-ABCB6 porphyrin accumulation, flow cytometry, 1 h; active compounds read low; fluorescence ratio to DMSO, % at 10 µM; 360,000 tested, 0.19% active;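 active = fluorescence ratio to DMSO below 75%, the collection mean minus 3 SD; inconclusive = too few cells collected in the well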;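 also: signal is porphyrin accumulated inside mitochondria; 100% equals median channel fluorescence of DMSO control wells; lower ratio means ABCB6 inhibition with less porphyrin fluorescence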
Myeloid diff MLP – compounds promoting myeloid differentiation; ER-HoxA9 myeloid progenitors, lysozyme-GFP differentiation, flow cytometry; calls only at 10 µM; 360,000 tested, 1% active;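 active = normalized GFP-positive differentiation at or above the plate's own cutoff, the solvent-only control mean plus 3 SD; inconclusive = no clear call, values can overlap the other calls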;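 also: cells exposed to compound for four days before flow analysis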
Active calls of the source: *; ! = not active in a repeat.

Screening CNC[C@H]1Oc2c(NC(=O)Nc3ccc(C(F)(F)F)cc3)cccc2C(=O)N([C@@H](C)CO)C[C@H]1C returned RAD54 inh 9.
For CSc1nc(-c2ccco2)cc(C(F)(F)F)c1C#N the results were Vif inh -2, Glyco luc inh -1, RAD54 inh -3, ABCB6 inh MLPCN 102 and Myeloid diff MLP inactive.
Cc1ccc(-c2nn3c(C)nnc3c3ccccc23)cc1S(=O)(=O)NC(C)(C)CO was read as Vif inh inconclusive, Glyco luc inh 39* and ABCB6 inh MLPCN 97.
Screening Cc1cc(C)c(OCC(=O)Nc2ccc3c(c2)OCO3)cc1C returned Vif inh 67*, Glyco luc inh -2, RAD54 inh -4, ABCB6 inh MLPCN 88 and Myeloid diff MLP inactive.
For NNc1nc2c(-c3ccc(F)cc3)nnn2c2ccccc12 the results were Vif inh -5, Glyco luc inh -6, RAD54 inh -4, ABCB6 inh MLPCN 138 and Myeloid diff MLP active.
Screening CC(/C=N/NC(=O)c1cc(-c2ccc(C)s2)[nH]n1)=C\c1ccccc1 returned Vif inh 2, Glyco luc inh 27*, ABCB6 inh MLPCN 98 and Myeloid diff MLP inactive.
Screening COc1ccccc1CN1CCCC(N2CCN(c3ccccc3OC)CC2)C1 (stereo unspecified) returned Vif inh -3, Glyco luc inh 0, RAD54 inh 4, ABCB6 inh MLPCN 89 and Myeloid diff MLP inactive.
`C#CCOCCOCCOCCNc1nc(N2CCN(C(=O)CCCCCCCCCCNC(=O)Cn3cc(C[C@@H](C)O)nn3)CC2)nc(N2CCN(C(=O)CCCCCCCCCCNC(=O)[C@@H](CCSC)n3cc(CCO)nn3)CC2)n1` gave Vif inh -3, Glyco luc inh -3, RAD54 inh 0, ABCB6 inh MLPCN 87 and Myeloid diff MLP active.
CCCCNc1c(-c2ccc(OC)c(Sc3ccc(OC)cc3)c2)nc2cnccn12 was read as Vif inh 61*, Glyco luc inh -1, RAD54 inh -4, ABCB6 inh MLPCN 99 and Myeloid diff MLP inactive.
Screening O=C(N/N=C\c1c(O)ccc2ccccc12)c1ccc(O)cc1 returned Vif inh 8, Glyco luc inh -6, RAD54 inh -3, ABCB6 inh MLPCN 97 and Myeloid diff MLP inconclusive.
N#C/C(=C\C1=C(N2CCOCC2)C(=C\c2ccc(Cl)cc2)/CC1)C(=O)Nc1ccccc1F was read as Vif inh -1, Glyco luc inh -4, ABCB6 inh MLPCN inactive and Myeloid diff MLP active.
Screening C[C@@H]1CCCCO[C@@H](CN(C)S(=O)(=O)c2ccc(Cl)cc2)[C@H](C)CN([C@H](C)CO)C(=O)c2cc(NC(=O)Nc3ccc(F)cc3)ccc2O1 returned RAD54 inh 5.
For CC(=O)c1cccc(-c2ccnc3c2CC(C(=O)NCc2ccc(F)c(F)c2)O3)c1 (stereo unspecified) the results were Vif inh 8, Glyco luc inh 34*, RAD54 inh -5, ABCB6 inh MLPCN 96 and Myeloid diff MLP inconclusive.
O=C1c2cccc3c(N4CCCCC4)ccc(c23)C(=O)N1c1ccc(O)cc1 was read as Vif inh 112*, Glyco luc inh -5, ABCB6 inh MLPCN 169 and Myeloid diff MLP active.
COC(=O)C(=Cc1ccc(-c2ccsc2C(=O)OC)o1)C(=O)OC was read as Vif inh -2, Glyco luc inh 35*, ABCB6 inh MLPCN 101 and Myeloid diff MLP inactive.
`CCOc1ccccc1CNCc1ccc(C(=O)O)cc1` gave Vif inh -5, Glyco luc inh 2, ABCB6 inh MLPCN 102 and Myeloid diff MLP inactive.
For CCOc1ccc(NC(=O)CN(C)C(=O)c2cc(S(=O)(=O)N3CCCCC3)ccc2Cl)cc1OCC the results were Vif inh 92*, Glyco luc inh 1, RAD54 inh -2, ABCB6 inh MLPCN 90 and Myeloid diff MLP inactive.
C[C@H](CO)N1C[C@H](C)[C@@H](CN(C)C(=O)Nc2ccc3c(c2)OCO3)OCCCC[C@H](C)Oc2ccc(NC(=O)CCC(F)(F)F)cc2C1=O was read as RAD54 inh -1.
NNC(=O)c1oc2nc(-c3ccc(Cl)cc3)cc(-c3ccccc3)c2c1N was read as Vif inh -4, Glyco luc inh 0, RAD54 inh 2, ABCB6 inh MLPCN 109 and Myeloid diff MLP active.
Screening CC1CCN(S(=O)(=O)c2ccc(NC(=O)C3CCN(C(=O)c4ccco4)CC3)cc2)CC1 returned Vif inh -14, Glyco luc inh -1, RAD54 inh -1, ABCB6 inh MLPCN 104 and Myeloid diff MLP inactive.
For COc1cccc(-n2c(SCC(=O)Nc3cc(C)on3)nc3ccccc3c2=O)c1 the results were Glyco luc inh 0, RAD54 inh -13, ABCB6 inh MLPCN 103 and Myeloid diff MLP inactive.
Screening Cc1nnc(N/N=C/c2ccccc2F)n1N returned Vif inh 59*, Glyco luc inh 6, RAD54 inh 8, ABCB6 inh MLPCN 98 and Myeloid diff MLP inactive.
Screening Cc1cc(C)cc(OCc2ccc(C(=O)O)o2)c1 returned Vif inh 11, Glyco luc inh 1, RAD54 inh -3, ABCB6 inh MLPCN 95 and Myeloid diff MLP inactive.
Cc1noc(C)c1NC(=O)N[C@@H]1C=C[C@H](CC(=O)NCc2ccc(Cl)c(Cl)c2)O[C@H]1CO was read as RAD54 inh 0.
Screening C[C@]1(O)CC(=O)C=C[C@H]1Nc1ccccc1 returned Vif inh -2, Glyco luc inh 44*, RAD54 inh -7, ABCB6 inh MLPCN 105 and Myeloid diff MLP inactive.
`CC(C)CC(=NNC(=O)c1ccncc1)c1cc(Cl)ccc1O` gave Vif inh 55*, Glyco luc inh -11, RAD54 inh -17 and ABCB6 inh MLPCN 97.
CCCN(CCC)C(=O)CC(c1ccccc1)c1ccc(C)cc1O (stereo unspecified) was read as Vif inh 13, Glyco luc inh -4, RAD54 inh 2, ABCB6 inh MLPCN 106 and Myeloid diff MLP inactive.
For C[C@H]1CN([C@@H](C)CO)S(=O)(=O)c2ccc(-c3cncnc3)cc2O[C@H]1CN(C)C(=O)CC1CC1 the results were RAD54 inh 3.
For CCOC(=O)C1=C(Cc2ccc(OC)cc2)C(=O)c2ccccc2C1=O the results were Vif inh -9, Glyco luc inh inconclusive, RAD54 inh -8, ABCB6 inh MLPCN 513 and Myeloid diff MLP active.
For Cc1cccc2sc(NC(=O)c3cc(S(=O)(=O)N(C)C)ccc3N3CCCC3)nc12 the results were Vif inh -18, Glyco luc inh 87*, RAD54 inh 5, ABCB6 inh MLPCN 108 and Myeloid diff MLP inactive.
`CN1C(=O)/C(=C/C=C2/CCCN2C)N(C)C1=S` gave Vif inh -7, Glyco luc inh 3, RAD54 inh -1, ABCB6 inh MLPCN 96 and Myeloid diff MLP inactive.
`CCn1cc(C(=O)NCc2ccco2)c(=O)c2cc(S(=O)(=O)N3CC(C)CC(C)C3)ccc21` (stereo unspecified) gave Vif inh 1, Glyco luc inh -5, RAD54 inh -7, ABCB6 inh MLPCN 100 and Myeloid diff MLP active.
COc1ccc(-c2ccc3c(N)c(C(=O)NC(C)C)sc3n2)cc1OC was read as Vif inh -3, Glyco luc inh 4, RAD54 inh 7, ABCB6 inh MLPCN 94 and Myeloid diff MLP inactive.
Screening Cc1c(CCC(=O)O)c(=O)oc2cc3occ(-c4ccc(Br)cc4)c3cc12 returned Vif inh -8, Glyco luc inh 1, RAD54 inh -21, ABCB6 inh MLPCN 284 and Myeloid diff MLP active.

Screens deposited in PubChem by several laboratories.
